Bioassay records: PubChem BioAssay, National Center for Advancing Translational Sciences (NCATS)
NS1 inh: qHTS Assay for Inhibitors of Influenza NS1 Protein Function. 270,000 compounds, 0.4% hits. Potency, µM (doses to about 46.1 µM); also: actives are rising curves; nearly all actives have a fitted effect of over 50% in size
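In this qHTS, NS1 from influenza A is expressed in budding yeast, where it slows growth. Cells are switched from glucose to 2% galactose medium (pH 6.0, -URA), treated with compound, and growth recovery is read at OD600.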
SARS PLpro yeast: qHTS of Yeast-based Assay for SARS-CoV PLP; S. cerevisiae expressing SARS-CoV PLpro, growth rescue; Potency, µM (top dose mostly 32.9 µM), usual class: activators; 330,000 compounds, 0.19% hits; AID 485353, 2010; also: nearly all actives have a fitted effect of over 55% in size
Pf growth 48h: Primary qHTS for delayed death inhibitors of the malarial parasite plastid, 48 hour incubation; P. falciparum luciferase growth in erythrocytes, 48 h; Potency, µM (doses to about 28.7 µM), most hits filed as inhibitors; 310,000 compounds, 5.9% hits; active = well fitted inhibition curve with a large enough effect; inconclusive = small, poorly fitted or top-dose-only effect, or another doubt; inactive = no such curve, though single readings can be large or run the other way
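Firefly luciferase activity from engineered P. falciparum reports growth; inhibitors lower the luminescent signal. Cultures contained 2% hematocrit erythrocytes at 0.1% final parasitemia.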
Pf growth 96h: Primary qHTS for delayed death inhibitors of the malarial parasite plastid, 96 hour incubation | P. falciparum luciferase reporter growth, 96 h | Potency, µM (doses to about 28.7 µM), hits mostly inhibitors | 320,000 compounds, 6.9% hits | AID 504834, 2011; active = well fitted inhibition curve with a large enough effect; inconclusive = small, poorly fitted or top-dose-only effect, or another doubt; inactive = no such curve, though single readings can be large or run the other way
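Luminescence readout: decreased luciferase signal marks inhibited growth of reporter-expressing P. falciparum in infected red cells (2% hematocrit, 0.05% parasitemia final), exposed to compound two generations (96 h, 37 C, 5% CO2).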
Of the large screens only hits and unclear results are named; the others gave an inactive call. Only some compounds are listed: those with a hit (about 10% of all), similar ones and a draw of the others. Unless noted, calls follow the shape of the full dose curve.

COc1ccc(NC(=O)c2cc3c(Cl)nc4ccccc4c3s2)c(OC)c1	none
CC(=O)Nc1cccc(/C(C)=N/NC(=O)c2cccc(S(=O)(=O)N3CCOCC3)c2)c1	Pf growth 96h 12µM (no result: NS1 inh)
CNCCCc1ccccc1	none
COc1ccc(-c2nc(C#N)c(NCc3ccccc3Cl)o2)cc1OC	Pf growth 48h inconclusive, Pf growth 96h 0.586µM
Cc1ccc(S(=O)(=O)N2CCCC2CNC(=O)C(=O)Nc2ccc(F)cc2F)cc1 (configuration not stated)	Pf growth 96h inconclusive (no result: NS1 inh)
COc1ccc(OC)c(Nc2c3c(nc4ccccc24)CCC3)c1	Pf growth 48h inconclusive, Pf growth 96h inconclusive
Cc1ccc(S(=O)(=O)NCCOC(=O)Nc2sc(=S)n(C)c2C)cc1	none (no result: Pf growth 48h)
CC(=O)n1cc([C@@H]2C=C(C(=O)N3CCOCC3)O[C@H](OCc3ccc(CO)cc3)C2)c2ccccc21	Pf growth 48h inconclusive, Pf growth 96h inconclusive
Cc1nc2ccccc2c(=O)n1/N=C/c1ccccc1F	Pf growth 96h 9.3µM (no result: Pf growth 48h)
CC(C)C(=O)Nc1c2c(nn1-c1ccc(F)cc1)CS(=O)(=O)C2	none
CCOC(=O)N1CCN(Cc2nc3cc(NC(=O)c4cccs4)ccc3n2CC)CC1	Pf growth 48h 2.9µM
OC(COC(c1ccccc1)c1ccccc1)CN1CCOCC1 (configuration not stated)	none (no result: NS1 inh)
COc1ccc(-c2nn3c(-c4ccccc4)nnc3s2)cc1	Pf growth 48h inconclusive
Cc1ccc(NC(=O)Cn2nnc(C(=O)NCc3cccs3)c2N)cc1Cl	Pf growth 96h 9.3µM
Cc1ccc(NC(=O)c2ccco2)c(NC(=O)c2ccc(Cl)cc2)c1	none
COc1cccc(CNC(=O)CCC2CCCN(C(=O)c3cc(C)on3)C2)c1 (configuration not stated)	none
COc1ccccc1NS(=O)(=O)c1ccc(C(=O)NCC2(N(C)C)CCCCC2)cc1	Pf growth 48h inconclusive, Pf growth 96h inconclusive (no result: NS1 inh)
O=C(CN1CCCC1)Nc1sc2c(c1C(=O)Nc1ccc(Br)cc1)CCC2	Pf growth 48h 12µM, Pf growth 96h inconclusive
COc1nc(N2CCOCC2)nc(C)c1[N+](=O)[O-]	Pf growth 96h 12µM
CC(=O)c1cccc(NC(=O)N2CCCC2C(=O)Nc2cccc(C)c2C)c1 (configuration not stated)	Pf growth 96h 2.9µM
CC(=O)c1ccc(N2CCN(S(=O)(=O)c3ccc4c5c3CC(=O)N5CC(C)S4)CC2)cc1 (configuration not stated)	Pf growth 48h 3.29µM, Pf growth 96h inconclusive
COc1cc(-c2nc(C(=O)NC3CCN(Cc4ccccc4)CC3)cc3c2[nH]c2ccccc23)cc(OC)c1OC	Pf growth 48h inconclusive, Pf growth 96h 2.1µM
Cc1ccc(/C=N/Nc2cc(C)nc(N3CCOCC3)n2)cc1	none
COc1ccc(Cl)cc1NC(=O)c1cc(-c2ccccc2O)n[nH]1	NS1 inh inconclusive, Pf growth 48h 10µM, Pf growth 96h 10µM
Cc1cccc(S(=O)(=O)C(C#N)c2nc3ccccc3nc2N2CC(C)OC(C)C2)c1 (configuration not stated)	Pf growth 48h inconclusive (no result: SARS PLpro yeast)
Cc1ccc(C(=O)Nc2cccc(C(F)(F)F)c2)cc1Nc1cncnc1	NS1 inh inconclusive, Pf growth 96h 11.7µM
COc1ccc(S(=O)(=O)N2CCCCCC2)cc1NC(=O)CCCOc1ccccc1	Pf growth 48h 9.28µM, Pf growth 96h inconclusive (no result: NS1 inh)
O=C(N1CCCCC1)N1CCN(S(=O)(=O)c2ccccc2)CC1	none
CCN(c1ccc(NC(=O)c2ccc(N3CCCC3=O)cc2)cc1)C(C)C	Pf growth 48h inconclusive, Pf growth 96h inconclusive (no result: NS1 inh)
CC(=O)NS(=O)(=O)c1ccc(NC(=O)c2ccc3c(c2)OCO3)cc1	Pf growth 96h inconclusive
CC(=O)c1ccc(S(=O)(=O)NCCc2csc(-c3cccnc3)n2)cc1	Pf growth 48h inconclusive, Pf growth 96h inconclusive
O=C1CCc2cc(S(=O)(=O)N3CCC(C(=O)NCCC4=CCCCC4)CC3)ccc2N1	Pf growth 96h 0.828µM (no result: Pf growth 48h)
O=C(O)c1ccc2c(=O)n3cc(C(=O)c4ccccc4O)cc(Cl)c3nc2c1	NS1 inh inconclusive, Pf growth 96h inconclusive
CCNc1nc(NC(C)(C)C)nc(N2CCCCC2)n1	Pf growth 48h inconclusive
CCCSc1ccc(-c2nn(-c3ccccc3)cc2/C=C(/C#N)C(=O)NCCCOC)cc1	Pf growth 96h 3.7µM
CCOc1ccc(NC(=O)CN(C)Cc2ccc3c(c2)OCO3)cc1S(=O)(=O)N1CCCC1	Pf growth 48h inconclusive, Pf growth 96h 3.3µM (no result: NS1 inh)
CCN(c1ccc(C)cc1C)S(=O)(=O)c1nnc(NC(=O)C(C)C)s1	Pf growth 48h 13µM
COc1ccc(C(=O)CN2C(=O)NC3(CCCc4ccccc43)C2=O)cc1OC (configuration not stated)	Pf growth 48h 8.28µM, Pf growth 96h 1.31µM
COc1cccc(Nc2nc(-c3sc(C)nc3C)cs2)c1	none
CCOC(=O)Cn1nnnc1CN(Cc1ccc(OC)cc1)Cc1cc2cc(CC)ccc2[nH]c1=O	SARS PLpro yeast inconclusive, Pf growth 96h inconclusive (no result: Pf growth 48h)
Cn1cc(Br)c(C(=O)Nc2sc3c(c2C(N)=O)CCCC3)n1	Pf growth 96h 4.15µM
CCOC(=O)N1CCN(S(=O)(=O)c2ccc(C(=O)Nc3nc4c(s3)CC(C)CC4)cc2)CC1 (configuration not stated)	Pf growth 48h inconclusive
Cc1cc(C)cc(OCCNC(=O)c2cc(S(=O)(=O)N3CCOCC3)ccc2F)c1	Pf growth 48h inconclusive
Cc1ccc(S(=O)(=O)Nc2cccc3cccnc23)cc1	Pf growth 96h 3.7µM (no result: Pf growth 48h)
Cc1nc(C)c(C(=O)N2CCCC(CCC(=O)NCc3ccc(F)c(F)c3)C2)s1 (configuration not stated)	Pf growth 96h 9.3µM
Cc1ccc(S(=O)(=O)N2CCN(Cc3cc(C(C)C)ccc3O)CC2)cc1	Pf growth 48h 10µM, Pf growth 96h 10µM
CN(C)C[C@H]1CCC[C@@H](CN(C)C)C1=O	none (no result: SARS PLpro yeast, Pf growth 48h, Pf growth 96h)
COc1cccc(/C=N/NC(=S)NCCc2ccccc2)c1OC	none
COc1ccc(-c2sc3ccc(N4CCOCC4)cc3c2C#CC(C)(C)O)cc1	Pf growth 48h inconclusive, Pf growth 96h 2.6µM (no result: NS1 inh)
Cc1ccc(S(=O)(=O)Nc2ccccc2C=O)cc1	none (no result: SARS PLpro yeast, Pf growth 48h, Pf growth 96h)
CN(C)c1ccc(C(C(=O)NCC2CCCO2)N(C(=O)c2snc(C(N)=O)c2N)c2ccccc2)cc1 (configuration not stated)	Pf growth 48h 2.9µM
O=C(C[n+]1cccc(CNC(=O)c2ccc(OC(F)F)cc2)c1)Nc1cc(C(F)(F)F)ccc1Cl	Pf growth 48h 1.7µM, Pf growth 96h 0.93µM
O=C(c1cc2ccccc2o1)N1CCN(c2ccccc2Cl)CC1	Pf growth 96h 7.4µM (no result: Pf growth 48h)
CCCCCc1cc(=O)c2ccccc2o1	none (no result: NS1 inh, Pf growth 48h, Pf growth 96h)
CCOc1ccc2[nH]c(=O)c(CN(Cc3cccs3)C(CC)c3nnnn3C(C)(C)CC)cc2c1 (configuration not stated)	Pf growth 48h 0.93µM (no result: Pf growth 96h)
O=C(CCCN1C(=O)c2cccnc2Oc2ccc(Cl)cc21)N1CCCCC1	Pf growth 48h inconclusive, Pf growth 96h 13µM
O=C(NC1CCC(O)CC1)c1cccnc1Sc1ccccc1Cl (configuration not stated)	none
